We go through twelve compounds from PubChem BioAssay AID504452 (The Scripps Research Institute Molecular Screening Center, 2011).

Active and inactive are the calls of the source. Rule as the data show it: active = activation above about 85%; inactive = the rest.

The test deals with Peroxisome proliferator-activated receptor gamma (Homo sapiens) (UniProt P37231). Description: partial agonism at human PPARgamma receptor – cell-based, luciferase reporter, luminescence, primary screen (AID 504452).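 Also: Cos-1 cells carrying PPARgamma and a response element luciferase reporter.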 To be noted: cell-based PPARg luciferase reporter, at 5 µM, stronger effect = higher value; activation (% of full agonist control): measured here: relative to full agonist control. A general note: A reporter such as luciferase makes a cellular process visible.
Peroxisome proliferator-activated receptor gamma (Homo sapiens), sequence (P37231 whole entry, looked up): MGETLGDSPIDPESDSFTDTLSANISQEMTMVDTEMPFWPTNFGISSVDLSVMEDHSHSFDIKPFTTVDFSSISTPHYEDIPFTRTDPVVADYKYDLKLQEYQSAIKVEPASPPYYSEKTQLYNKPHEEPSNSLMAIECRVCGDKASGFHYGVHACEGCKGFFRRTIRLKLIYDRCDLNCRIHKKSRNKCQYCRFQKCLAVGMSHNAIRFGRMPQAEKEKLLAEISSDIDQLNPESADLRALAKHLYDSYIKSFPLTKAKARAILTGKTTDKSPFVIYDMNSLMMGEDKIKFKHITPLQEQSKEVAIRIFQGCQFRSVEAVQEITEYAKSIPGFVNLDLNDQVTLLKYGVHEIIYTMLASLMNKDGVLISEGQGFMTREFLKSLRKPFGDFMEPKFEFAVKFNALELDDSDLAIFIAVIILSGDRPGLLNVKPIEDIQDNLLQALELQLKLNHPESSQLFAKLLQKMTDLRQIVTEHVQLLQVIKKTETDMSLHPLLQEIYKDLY
For the compound `COC(=O)C1=CN(Cc2ccc(F)cc2)C=C(C(=O)OC)C1c1ccc(O)c(OC)c1`, the activation (% of partial agonist control) was 59.4% (inactive) and the activation (% of full agonist control) is 26.8%.
The matching figures for `CC(OC(=O)CNC(=O)c1ccc(F)cc1)C(=O)Nc1ccc(S(=O)(=O)N2CCOCC2)cc1` (centres undefined): 77.2% (inactive) and 34.9%.
The matching figures for `O=C(Cn1c(=O)c(=O)n(Cc2ccccc2)c2ccc(Cl)cc21)NCC1CCCO1` (centres undefined): 68.9% (inactive) and 31.1%.
`COc1ccccc1N1C(=O)C2C(C(=O)c3ccccc3)=NN(c3ccc(C)cc3)C2C1=O` (centres undefined): the activation (% of full agonist control) turned out to be 47.8% and the activation (% of partial agonist control) is 106% (active).
The matching figures for `O=C(OCC1OC(Oc2ccc(O)cc2)C(O)C(O)C1O)c1ccccc1` (centres undefined): 9.83% and 21.8% (inactive).
In the case of `COc1ccc2c(c1)c(=O)c(C(=O)c1ccc(F)cc1)cn2CC(=O)Nc1ccc(F)cc1`, the activation (% of partial agonist control) was 108% (active) and the activation (% of full agonist control) was 48.8%.
In the case of `O=C1C(=O)N(CC2CCCO2)C(c2ccco2)/C1=C(/O)c1ccc(F)cc1` (centres undefined), the activation (% of partial agonist control) is 33.1% (inactive) and the activation (% of full agonist control) worked out at 15%.
The corresponding values for `COc1ccc(/C=C(\NC(=O)c2ccco2)C(=O)NC(Cc2ccccc2)C(=O)O)cc1` (centres undefined) are 69.3% (inactive) and 31.3%.
The matching figures for `Cc1ccc(-n2ncc3c(=O)[nH]c(SCC(=O)N4CCCc5ccccc54)nc32)cc1`: 80.5% (inactive) and 36.4%.
The corresponding values for `Cc1c(-n2cc(C(=O)c3cc(F)ccc3O)cc(C#N)c2=O)c(=O)n(-c2ccccc2)n1C` are 96.7% (active) and 43.7%.
In the case of `COCCn1cnc2c1c(=O)n(Cc1cc(C(C)=O)ccc1OC)c(=O)n2Cc1ccccc1`, the activation (% of partial agonist control) is 88.2% (active) and the activation (% of full agonist control) was 39.8%.
The matching figures for `CC(=O)N1CCN(C(=O)c2ccccc2NS(=O)(=O)c2ccc(F)cc2)CC1`: 67.6% (inactive) and 30.5%.
